PolyA inhibitor: polyadenylation inhibitors in yeast reporter cells, primary screen, luminescence, S. cerevisiae. S. cerevisiae SKY197-pL101 polyadenylation reporter, beta-gal luminescence; efflux-impaired pdr1/pdr3 knockout yeast; score 100 = 6 SD above DMSO. 300,000 tested, 0.02% active. activity score, % at 12 µM. AID 1875, 2009;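 active = lowest replicate activity score at least 50, where 100 means six control SD above control mean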;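 also: yeast exposed to compound for 9 h at 30 °C; higher score means more reporter readthrough which indicates perturbed polyadenylation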
EBNA-1 inh: EBNA-1 DNA-binding inhibitors, primary screen, biochemical, fluorescence polarization; inhibition, % at 14.8 µM; 300,000 tested, 0.34% active; AID 1950, 2009; in the data active = inhibition above about 28%
ZTA DNA inh: counter-screen for EBNA-1 inhibitors: inhibitors of Epstein-Barr virus ZTA | P03206 | ZTA-DNA binding, fluorescence polarization | inhibition, % at 11 µM | 320,000 tested, 0.15% active | AID 2234; in the data active = inhibition above about 33%
Target sequence (P03206 whole entry, looked up): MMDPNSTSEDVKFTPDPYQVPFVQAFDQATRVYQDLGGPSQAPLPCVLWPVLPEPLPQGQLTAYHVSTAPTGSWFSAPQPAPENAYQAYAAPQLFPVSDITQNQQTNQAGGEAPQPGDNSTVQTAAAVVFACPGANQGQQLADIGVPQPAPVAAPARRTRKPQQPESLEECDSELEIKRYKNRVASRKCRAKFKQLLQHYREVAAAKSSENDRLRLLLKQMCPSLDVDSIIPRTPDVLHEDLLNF
NALP1 yeast inh: NALP1 inflammasome inhibitors in reconstituted yeast, colorimetric, S. cerevisiae, triplicate retest | S. cerevisiae NALP1/ASC/caspase-1 growth, X-gal OD620, 72 h | inhibition, % at 10 µM | 280,000 tested, 0.61% active; in the data active = inhibition mostly above about 24%, no sharp cut-off; inactive = mostly below about 32%
NALP3 yeast inh: NALP3 inflammasome inhibitors in reconstituted yeast, primary screen, luminescence, uHTS; Yeast reconstituted NLRP3/ASC/caspase-1, beta-gal luminescence, 24 h; 330,000 tested, 0.39% active; inhibition, % at 10 µM; AID 2825, 2010;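 active = inhibition of 50% or more; inactive = inhibition below 50%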;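 also: plate controls were induced DMSO wells for no effect and uninduced yeast grown without galactose for full effect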
dFosB activator: activators of delta FosB homodimer, primary screen, biochemical, fluorescence polarization, TAMRA-CDK5 oligo, single point | 340,000 tested, 0.99% active | AID 493131, 2011 | activation, % at 25 µM | Protein FosB (Mus musculus), P13346 | purified delta FosB; percent of positive-control signal above neutral wells;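 active = mean activation above about 17%, with every replicate also reaching it, limit read from the data, passing the limit was not always enough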
Target sequence (P13346 whole entry, looked up): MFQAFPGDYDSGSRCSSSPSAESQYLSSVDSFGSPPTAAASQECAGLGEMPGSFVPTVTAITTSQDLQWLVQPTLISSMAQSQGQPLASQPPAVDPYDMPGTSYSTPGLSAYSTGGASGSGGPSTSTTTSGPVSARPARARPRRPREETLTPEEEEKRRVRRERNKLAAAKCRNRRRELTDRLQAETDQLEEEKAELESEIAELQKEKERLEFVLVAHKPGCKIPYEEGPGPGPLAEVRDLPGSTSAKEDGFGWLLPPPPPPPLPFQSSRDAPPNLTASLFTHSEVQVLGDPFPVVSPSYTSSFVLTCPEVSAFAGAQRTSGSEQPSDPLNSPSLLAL
Active calls of the source: *; x = not tested or not shown. An excerpt weighted towards active compounds, which were near 2.2% of everything screened.

SMILES	PolyA inhibitor	EBNA-1 inh	ZTA DNA inh	NALP1 yeast inh	NALP3 yeast inh	dFosB activator
CC1(C(=O)O)CC12c1ccccc1-c1ccccc12 (stereo unspecified)	x	x	x	x	x	-7
CCCCn1c(=O)c(C(=O)Nc2ccccc2S(N)(=O)=O)c(O)c2ccccc21	-21	-7	-1	-5	18	-12
O=c1c2ccccc2nc(/C=C/c2ccccn2)n1-c1ccccc1	-5	118*	151*	-2	1	-6
COc1cccc(-c2nn(Cc3ccccc3)cc2C(=O)O)c1	9	0	-13	4	24	-5
NS(=O)(=O)c1ccc(N=Cc2c(O)n(C3CCCCC3)c(=O)n(C3CCCCC3)c2=O)cc1	14	-2	-4	11	15	-11
CC1=CC(C)CC(C)OC(=O)CC(c2ccc(O)cc2)NC(=O)C(Cc2c(Br)[nH]c3ccccc23)N(C)C(=O)C(C)NC(=O)C(C)C1 (stereo unspecified)	x	x	x	x	x	-9
Cc1ccc(-c2cc(-c3ccc(C)cc3)[n+](-c3ccc(C(=O)O)cc3)c(-c3ccc(C)cc3)c2)cc1	6	-3	-14	x	13	-6
C[C@]12CC[C@H](OS(=O)(=O)O)CC1=CC[C@@H]1[C@@H]2CC[C@]2(C)C(=O)CC[C@@H]12	-2	-8	8	x	9	-5
CNc1ccc2nc3ccccc3[n+](C)c2c1	-14	45*	83*	-11	47	-213
C[C@]12CCC3C(CC[C@H]4C[C@@H](O)CC[C@]34C)C1[C@H]1CN=N[C@H]1[C@@H]2O (stereo partly specified)	x	x	x	x	37	-15
COC(=O)C1=C(c2cccc(OCc3ccccc3)c2)C[C@@H]2CC[C@H]1N2C(=O)NCc1ccccc1OC	x	x	0	x	19	2
Cc1cc(N(CCCl)CCCl)ccc1C=NNC(=O)Cc1cc(=O)oc2cc(O)ccc12	x	x	x	x	x	-3
CC(N)C(=O)NC1C2C(=C(O)CC(O)C2O)C(=O)OC1(C)C(Cl)Cl (stereo unspecified)	x	x	x	x	x	5
CCOC(=O)c1c(/N=C/c2c(O)n(-c3ccccc3F)c(=S)[nH]c2=O)sc2c1CCCC2	-10	0	11	22	15	23*
COc1ccc(OC)c(N2C(=O)/C(=C/c3ccco3)C(=O)NC2=S)c1	-3	103*	75*	-7	29	x
CC(C)(C)N1Cc2ccccc2C1=N	7	-10	5	43*	16	3
O=C1/C(=C/c2cc3c(cc2Cl)OCO3)N2CCC1CC2	-23	2	2	47*	8	x
CN1CCN(c2ccc(N)cc2Cl)CC1	10	-5	-11	18	10	33*
Nc1c2c(nc3sc4c(c13)CCCC4)CCCCC2	-17	-16	1	54*	47	-8
CCc1ccc(CN2CCN(Cc3cc(Br)ccc3O)CC2)cc1	-11	-3	-11	24	-3	-7
Cc1ccc(C)c(Cn2c(C(=O)O)c(C=O)c3ccccc32)c1	10	-5	0	28*	1	6
CCN(CCCl)c1cc(CN(C)C)cc(NC(=O)c2ccc(C(=O)Nc3cc(CN(C)C)cc(N(CC)CCCl)c3)cc2)c1	x	x	x	x	x	38*
CCOc1cc2c(cc1OCC)-n1cccc1C(c1ccc(F)cc1)NC2 (stereo unspecified)	9	-4	4	-55	23	-2
CCn1c(O)c(C=Nc2ccc(S(N)(=O)=O)cc2)c(=O)[nH]c1=S	5	11	9	3	16	20*
CCN1CCN(Cc2cc(Br)ccc2O)CC1	-2	3	3	43*	-1	2
SMILES	PolyA inhibitor	EBNA-1 inh	ZTA DNA inh	NALP1 yeast inh	NALP3 yeast inh	dFosB activator
O=C1NC(=S)N(c2ccc(F)cc2)C(=O)/C1=C/c1ccco1	-6	78*	25	-3	24	x
CN1C(=O)C(=Cc2ccccc2OCc2ccc(Cl)cc2)C(=O)N(C)C1=O	13	2	12	44*	36	-2
Brc1ccc2[nH]cc(C=NN3CCCCCC3)c2c1	x	x	x	x	x	-18
Cc1ccccc1CN1CCN(c2ccc(Cl)cc2)CC1	3	3	-22	41	-10	-7
O=C(c1ccccc1)C(CN1CCCC1)c1ccccc1 (stereo unspecified)	-6	4	13	94*	x	-2
CCOC(=O)C1(CCc2ccccc2)CCN(Cc2csc(C(C)=O)c2)CC1	-3	-14	5	27*	35	-3
COc1cc(/C=C2\C[C@H]3[C@@H]4CC=C5C[C@@H](N6CCCC6)CC[C@]5(C)[C@H]4CC[C@]3(C)[C@H]2O)cc(OC)c1OC	x	x	x	x	x	9
O=C1c2ccccc2C(=O)N1Cc1nc2ccccc2c(=O)n1-c1cccnc1	3	0	-9	-10	12	-9
COC(=O)C1=C(c2c(C)noc2C)C[C@@H]2CC[C@H]1N2C(=O)NCCO	x	x	7	x	6	6
CCC(=O)OC1CCC2C3CCC4CC(=O)C=CC4(C)C3CCC12C (stereo unspecified)	x	x	x	x	x	-11
CC(C)(C)N1CC(C(=O)c2ccccc2)C1c1ccccc1 (stereo unspecified)	x	x	x	x	x	-10
CC1(C)COC(Nc2ccc(Cl)cc2)=N1	-7	-4	-16	41*	5	-10
O=c1[nH]c2ccccc2n1C1CCN(CCCC(c2ccc(F)cc2)c2ccc(F)cc2)CC1	33	-4	1	40	12	28*
O=C1CC(N2CCC(n3c(=O)[nH]c4ccccc43)CC2)C(=O)N1c1ccc(F)cc1 (stereo unspecified)	2	13	2	x	25	-6
CCC1CN2CCc3cc(OC)c(OC)cc3C2CC1CC1NCCc2c1[nH]c1ccc(O)cc21 (stereo unspecified)	x	x	x	x	x	29*
COc1cccc(C2CC3C(=O)C=CC2N3Cc2ccccc2)c1 (stereo unspecified)	2	0	1	69*	26	-1
CCn1c(O)c(C=Nc2ccc(S(N)(=O)=O)cc2)c(=O)n(CC)c1=S	-11	7	4	12	7	19*
Oc1c(Cl)cccc1Cc1cc(Cl)cc(Cl)c1O	x	x	x	x	x	-3
Cc1cccc(N2C(=O)NC(=O)/C(=C/c3ccc([N+](=O)[O-])o3)C2=O)c1	x	18	37*	48*	x	x
CCOc1cc2c(cc1OCC)-n1cccc1C(c1ccc(C(C)C)cc1)NC2 (stereo unspecified)	-6	-10	-5	17	30	24*
CN(C)CC(C(=O)Cc1ccccc1)c1ccccc1 (stereo unspecified)	x	x	x	x	x	-4
CCCC[C@@H](C)C[C@@H](C)C(=O)N(C)[C@@H](CC(C)C)C(=O)N[C@H](C(=O)N(C)[C@H](C(=O)N1C[C@@H](O)C[C@H]1C(=O)N1C(=O)C=C[C@@H]1C)C(C)C)C(C)OC(C)=O (stereo partly specified)	x	x	x	x	5	-15
O=C1/C(=C\c2cc3c(cc2Cl)OCO3)N2CCC1CC2	-5	-5	-11	45*	5	8
O=C1CC=C2C3CC4N(CCC45c4cc(O)c(O)cc4N1C25)CC3=CCBr (stereo unspecified)	x	x	x	x	x	51*
CC1=NOC2(C)Nc3ncnn3C(c3ccccc3)C12 (stereo unspecified)	6	-1	-5	36*	12	2
C[C@]12CC[C@@H](O)CC1=CCC1C2CC[C@@]2(C)C1C[C@@H](F)[C@H]2O (stereo partly specified)	x	x	x	x	x	-1
